{"source": "the supplement of paper PMC3334620", "note": "The full ranking holds about 33,000 sequences; the median of “E-score (-0.5 to 0.5)” is about -0.0014, and the highest 2% start at about 0.25. For the sample, the highest values were picked, then their nearest neighbours and some sequences at random.", "data": [{"biological_target": "T1, Cad1 (UniProt P24813)", "T1 sequence": "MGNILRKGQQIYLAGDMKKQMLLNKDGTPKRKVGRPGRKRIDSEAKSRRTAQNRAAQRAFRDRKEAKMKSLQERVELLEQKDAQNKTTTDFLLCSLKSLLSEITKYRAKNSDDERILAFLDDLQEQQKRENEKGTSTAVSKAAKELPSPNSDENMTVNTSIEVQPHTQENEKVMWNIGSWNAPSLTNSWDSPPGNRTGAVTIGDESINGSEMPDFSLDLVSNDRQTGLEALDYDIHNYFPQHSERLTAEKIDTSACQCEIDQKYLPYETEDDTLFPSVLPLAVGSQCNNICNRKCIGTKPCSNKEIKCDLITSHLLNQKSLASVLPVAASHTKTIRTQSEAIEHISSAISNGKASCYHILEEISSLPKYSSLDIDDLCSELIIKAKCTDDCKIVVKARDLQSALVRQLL", "experiment": "PBM E-score (8-mer binding enrichment) (E-score (-0.5 to 0.5)); higher = stronger / more preferred TF binding", "conditions": "protein concentration: 100 nM; construct: GST-full length", "method_in_brief": "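For each ungapped eight-base word taken together with its reverse complement, the Universal PBM Analysis Suite assigned an E-score. Binding data came from GST-tagged yeast transcription factors, applied at about 100-200 nM, on universal all-10-mer Agilent arrays made double-stranded by primer extension. Fluorescent anti-GST marked bound protein, and scans were normalised with masliner.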", "values": [{"sequence": "ATTTTTCC", "PBM E-score": 0.0266}, {"sequence": "ATATCAAT", "PBM E-score": 0.253}, {"sequence": "ATGCATCA", "PBM E-score": 0.308}, {"sequence": "CGAACTCC", "PBM E-score": 0.0429}, {"sequence": "AGCAATCA", "PBM E-score": 0.216}, {"sequence": "GGCAGTCA", "PBM E-score": -0.00415}, {"sequence": "GCGCATCC", "PBM E-score": -0.0757}, {"sequence": "ATTACTCG", "PBM E-score": 0.221}, {"sequence": "ACAATTAA", "PBM E-score": 0.148}, {"sequence": "CCTTAGCC", "PBM E-score": -0.00184}, {"sequence": "ATAATAAA", "PBM E-score": 0.243}, {"sequence": "GTTACTAA", "PBM E-score": 0.374}, {"sequence": "CGCGATGC", "PBM E-score": -0.0576}, {"sequence": "AGTAATTG", "PBM E-score": 0.0751}, {"sequence": "ACAGACCC", "PBM E-score": -0.211}, {"sequence": "AGTTTGTG", "PBM E-score": -0.0199}, {"sequence": "ACACCCTG", "PBM E-score": -0.133}, {"sequence": "ACGTAATC", "PBM E-score": 0.286}, {"sequence": "CGTATTAG", "PBM E-score": 0.165}, {"sequence": "CTGTCGAC", "PBM E-score": -0.0383}, {"sequence": "AACCTGCG", "PBM E-score": -0.142}, {"sequence": "TTACGCAA", "PBM E-score": 0.268}, {"sequence": "ATCGCGCG", "PBM E-score": 0.282}, {"sequence": "ATTCCCCG", "PBM E-score": -0.0432}, {"sequence": "AAGCGCTT", "PBM E-score": 0.421}, {"sequence": "CCATTGTC", "PBM E-score": 0.00119}, {"sequence": "AATATCCA", "PBM E-score": 0.0727}, {"sequence": "AACGGATC", "PBM E-score": 0.217}, {"sequence": "GAGCTAGA", "PBM E-score": -0.178}, {"sequence": "AAACACCA", "PBM E-score": -0.00879}, {"sequence": "ACGCGCGC", "PBM E-score": 0.216}, {"sequence": "ATTAATAG", "PBM E-score": 0.275}, {"sequence": "AAACGAAT", "PBM E-score": 0.017}, {"sequence": "AGATTTCC", "PBM E-score": 0.185}, {"sequence": "ACTCATTA", "PBM E-score": 0.109}, {"sequence": "CAAATTTG", "PBM E-score": 0.33}, {"sequence": "CGTTCGTC", "PBM E-score": 0.248}, {"sequence": "ATTGATTA", "PBM E-score": 0.286}, {"sequence": "CGTAGTAC", "PBM E-score": -0.00804}, {"sequence": "CTCGCGGA", "PBM E-score": -0.155}, {"sequence": "GTACTTCA", "PBM E-score": 0.251}, {"sequence": "CTATTACA", "PBM E-score": 0.123}, {"sequence": "GTTACTCA", "PBM E-score": 0.182}, {"sequence": "AGGTAAAT", "PBM E-score": -0.00978}, {"sequence": "ATATCGTG", "PBM E-score": 0.164}, {"sequence": "AAAGTCGA", "PBM E-score": -0.0137}, {"sequence": "AATTTGTA", "PBM E-score": 0.196}, {"sequence": "CACAGCCG", "PBM E-score": 0.0914}, {"sequence": "CAGTCCAG", "PBM E-score": -0.0544}, {"sequence": "ATCCCTTG", "PBM E-score": -0.131}, {"sequence": "ACGGGCAA", "PBM E-score": -0.05}, {"sequence": "AGAAGAAT", "PBM E-score": -0.0672}, {"sequence": "ATGCTTAC", "PBM E-score": 0.112}, {"sequence": "CATGCCAG", "PBM E-score": -0.0523}, {"sequence": "GCGCGCAA", "PBM E-score": 0.303}, {"sequence": "ACGGCCCT", "PBM E-score": -0.0728}, {"sequence": "ACGTAGGG", "PBM E-score": -0.284}, {"sequence": "GTCTACAC", "PBM E-score": 0.0321}, {"sequence": "CCGAACAA", "PBM E-score": 0.107}, {"sequence": "CAGGTCTC", "PBM E-score": -0.164}, {"sequence": "TGAGCGAA", "PBM E-score": 0.123}, {"sequence": "TAAAAGAA", "PBM E-score": 0.0891}, {"sequence": "GTCTAGTA", "PBM E-score": 0.0789}, {"sequence": "AATATAAA", "PBM E-score": 0.251}, {"sequence": "CGCGTGAC", "PBM E-score": 0.056}, {"sequence": "CTATCAAG", "PBM E-score": 0.0773}, {"sequence": "ATTTTGTC", "PBM E-score": 0.121}, {"sequence": "ACAGCTGA", "PBM E-score": -0.0375}, {"sequence": "GGAAGACA", "PBM E-score": -0.0527}, {"sequence": "CAATGATA", "PBM E-score": 0.0335}, {"sequence": "CAAGTACG", "PBM E-score": -0.268}, {"sequence": "AATAAAGA", "PBM E-score": 0.195}, {"sequence": "AGTAGTGG", "PBM E-score": 0.0582}, {"sequence": "TTTATAAA", "PBM E-score": 0.261}, {"sequence": "AGGTAAAG", "PBM E-score": 0.267}, {"sequence": "AGAAGGTA", "PBM E-score": 0.103}, {"sequence": "CCCCAAGG", "PBM E-score": -0.307}, {"sequence": "AACCGGTA", "PBM E-score": -0.0764}, {"sequence": "AGGCTACT", "PBM E-score": -0.196}, {"sequence": "AAGAATTC", "PBM E-score": 0.0649}, {"sequence": "ATTGTCAG", "PBM E-score": 0.306}, {"sequence": "CGAAATCC", "PBM E-score": 0.0502}, {"sequence": "GGGTCGTA", "PBM E-score": -0.236}]}]}
